The nature of experiment [1]: qHTS Assay for Identifying Gametocytocidal Compounds (AID 743244).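 Note: % is set by controls: 0 for no effect and ±100 for the full control effect; actives lower the fluorescent signal which means gametocytes are killed.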 The conditions noted are these: P. falciparum 3D7 stage III-V gametocytes, alamarBlue, 72 h; max response: stronger effect = lower value. Summed up: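 Stage III–V gametocytes of P. falciparum 3D7 were seeded at 20,000 cells/well onto pre-dispensed compounds. After 72 h, 37 °C, 5% CO2, alamarBlue was added for another 24 h.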

Experiment [2] in a line: qHTS assay for measurement of the activity of small molecule inhibitors on Zika virus induced Caspase-3 activity in human iPSC derived neural progenitor cells (hNPCs) (AID 1224857). Note: % of control where 0% means no effect; nearly all actives have a fitted effect of over 65% in size. Summed up:
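Values are percent inhibition of virus-induced caspase-3/7 signal, scaled between uninfected cells and ZIKV-infected cells. Infection used 2 FFU/cell for 6 h after 1 h compound exposure.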
For orientation: In qHTS, concentration-response curves come from the screen itself.

Experiment [3] can be described thus: qHTS assay for measurement of the activity of small molecule inhibitors on Zika virus induced Caspase-3 activity in human astrocytoma cells (AID 1224859). Note: potency is the fitted concentration of half-maximal effect. Summed up:
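Compound added 1 h pre-infection; ZIKV 2 FFU/cell on SNB-19 cells, 6 h, 37 C/5% CO2. Caspase-Glo 3/7 luminescence; values as % inhibition of ZIKV-induced caspase activity.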

The target of experiment [4] is T1, Hexokinase-4 (Homo sapiens) + Glucokinase regulatory protein (Homo sapiens) (UniProt P35557+Q14397). In words: qHTS assay for inhibitors of recombinant human GCK-GKRP interaction: Diaphorase-coupled assay (AID 743205). In outline: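 Signal derives from resorufin generated by diaphorase, linked to GCK turnover of glucose (5 mM) and ATP (0.4 mM). Enzyme complex was added after a 20-minute compound preincubation and monitored for 30 minutes.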
T1 sequence (P35557 whole entry, looked up): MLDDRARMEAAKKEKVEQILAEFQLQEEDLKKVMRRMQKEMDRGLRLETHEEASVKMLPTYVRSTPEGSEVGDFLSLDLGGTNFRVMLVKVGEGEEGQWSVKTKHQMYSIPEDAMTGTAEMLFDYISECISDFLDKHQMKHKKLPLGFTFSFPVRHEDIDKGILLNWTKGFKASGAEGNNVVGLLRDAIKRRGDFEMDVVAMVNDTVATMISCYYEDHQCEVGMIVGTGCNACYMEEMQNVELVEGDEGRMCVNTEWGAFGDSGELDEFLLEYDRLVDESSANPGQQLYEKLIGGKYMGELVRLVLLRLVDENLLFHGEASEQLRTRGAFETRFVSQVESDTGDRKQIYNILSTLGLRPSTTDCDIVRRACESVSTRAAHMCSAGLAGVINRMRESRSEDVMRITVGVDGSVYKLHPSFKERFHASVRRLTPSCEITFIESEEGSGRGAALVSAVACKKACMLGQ
T1 sequence (Q14397 whole entry, looked up): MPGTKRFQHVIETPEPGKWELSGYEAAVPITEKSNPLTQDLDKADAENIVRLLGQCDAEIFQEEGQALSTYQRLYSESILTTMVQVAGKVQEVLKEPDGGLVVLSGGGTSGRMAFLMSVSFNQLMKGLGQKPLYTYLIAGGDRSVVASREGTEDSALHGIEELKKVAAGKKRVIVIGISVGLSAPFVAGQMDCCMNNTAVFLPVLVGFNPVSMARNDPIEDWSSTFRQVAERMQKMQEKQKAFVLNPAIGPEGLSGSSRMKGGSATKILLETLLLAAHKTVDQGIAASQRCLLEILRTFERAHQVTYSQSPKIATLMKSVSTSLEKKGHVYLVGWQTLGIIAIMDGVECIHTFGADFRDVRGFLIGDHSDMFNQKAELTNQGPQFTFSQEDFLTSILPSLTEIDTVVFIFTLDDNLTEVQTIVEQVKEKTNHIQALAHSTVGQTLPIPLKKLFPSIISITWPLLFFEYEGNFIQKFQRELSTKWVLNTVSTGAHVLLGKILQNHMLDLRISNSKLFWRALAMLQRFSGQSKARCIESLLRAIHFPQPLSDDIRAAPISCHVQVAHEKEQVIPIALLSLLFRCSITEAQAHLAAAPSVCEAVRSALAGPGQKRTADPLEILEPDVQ

The target of experiment [5] is T1, Hexokinase-4 (Homo sapiens) + Glucokinase regulatory protein (Homo sapiens). Nature of the experiment: qHTS assay for inhibitors of recombinant human GCK-GKRP interaction: ADP-Glo assay (AID 743206).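 Note: plate controls were DMSO plus enzyme for no effect and no enzyme for full effect.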 Summed up:
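GST-GCK and FLAG-GKRP (15 nM each in the dispensed mix, with 2 uM S6P) react with 0.4 mM ATP and 5 mM glucose (final) in Hepes pH 7.6 for 60 min at room temperature. ADP is measured by ADP-Glo luminescence.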

The target is the same in experiment [6]. In words: qHTS assay for inhibitors of recombinant human GCK-GKRP interaction: HTRF assay (AID 743207).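 Note: 0% = DMSO with GCK present and -100% = DMSO wells lacking GCK.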 Summed up: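 Titration screening format: recombinant GST-GCK and FLAG-GKRP at 5 nM, S6P at 2 uM, labelled anti-tag antibodies, 60 min at RT, dual-wavelength HTRF readout.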
Experiment [7] is described as follows: qHTS assay for small molecule antagonists of the retinoid-related orphan receptor gamma (ROR-gamma) signaling pathway - cell viability counter screen (AID 720652; active = well fitted curve in the direction sought with a large enough effect in the repeat runs; an effect the other way counts as inactive or inconclusive;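 note: potency is the fitted concentration of half-maximal effect; compound exposure lasted 16 hr before ATP read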). Summed up: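 Counter screen in CHO cells carrying TET-inducible ROR-gamma and an ROR response element-luciferase reporter; cells plated 5 hr, compound pinned, doxycycline added, then 16 hr at 37 C. Viability read as intracellular ATP by CellTiter-Glo luminescence.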

The nature of experiment [8]: qHTS assay for small molecule agonists of the antioxidant response element (ARE) signaling pathway measured by Nrf2-dependant transcriptional activity - cell viability counter screen (AID 720653; active = well fitted curve in the direction sought with a large enough effect in the repeat runs; an effect the other way counts as inactive or inconclusive; note: potency is the fitted concentration of half-maximal effect; for max response: % is set by controls: 0 for no effect and ±100 for the full control effect). The following applies: ARE-bla HepG2 viability, CellTiter-Glo ATP luminescence, 16 h; max response: stronger effect = lower value. Summed up:
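ARE-bla HepG2 cells treated with compounds for 16 h at 37C; this counter screen measures viability as intracellular ATP by CellTiter-Glo luminescence after 30 min at room temperature.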

Experiment [9] in a line: qHTS assay for cell viability of HEK293 cells (AID 743288). For max response: % is set by controls: 0 for no effect and ±100 for the full control effect. Note: nearly all actives have a fitted effect of over 50% in size. Note: potency is the fitted concentration of half-maximal effect. The following applies: ATP luminescence (CellTiter-Glo), 18 h; max response: stronger effect = lower value. Summed up: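 Luminescent ATP quantitation served as the viability read-out. Cells (parental HEK293, 2,000/well) received compounds after at least 5 h at 37 C and were exposed for 18 h before a 30 min room-temperature reagent step.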

Experiment [10] in a line: qHTS profiling of the MIPE4 collection as inhibitors of Plasmodium falciparum (DD2) proliferation (AID 743345; call rule not given here). The conditions noted are these: P. falciparum Dd2 in erythrocytes, SYBR Green DNA, 72 h; at 28.5 µM (top of the series) unless noted. Summed up: (§1)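 Erythrocytes infected with P. falciparum (0.3% parasitemia, 2.5% hematocrit) incubated with compounds 72 h at 37 C, 5% CO2. Lysis with saponin/Triton buffer containing SYBR Green I, overnight at room temperature in the dark; DNA fluorescence (485/535 nm) normalised to 0.29 uM artemisinin and DMSO.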

The nature of experiment [11]: High-throughput drug toxicity screening in the BPDCN cell line Cal-1 (AID 1224825; call rule not given here). The following applies: Cal-1 BPDCN cell viability, qHTS; at 45.8 µM (top of the series) unless noted. Summed up: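 Cal-1 cells, 500 per well in phenol-red-free RPMI with 10% FBS, exposed to compounds for 48 hours at 37C, 5% CO2. Viability read by CellTiter-Glo luminescence; percent activity normalized to DMSO (100%) and 9.2 uM bortezomib final (0%).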

A short description of experiment [12]: qHTS profiling for inhibitors of Plasmodium falciparum (DD2) proliferation (AID 743323; call rule not given here). The conditions noted are these: lower = more inhibition; at 28.7 µM (top of the series). Summed up: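 SYBR Green fluorescence (ex 485, em 535 nm) of lysed cultures gives parasite DNA content; wells normalized to artemisinin (0.29 uM) and DMSO controls. Infected red cells: 0.3% parasitemia, 2.5% hematocrit, 72 h, 37 C.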

Experiment [13] is described as follows: qHTS profiling for inhibitors of Plasmodium falciparum (HB3) proliferation (AID 743324).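 Note: 100% = DMSO vehicle wells and 0% = artemisinin-treated control wells.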 The following applies: Plasmodium falciparum HB3 blood-stage proliferation; at 28.7 µM (top of the series). Summed up: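 P. falciparum HB3 grown in erythrocytes (0.3% parasitemia, 2.5% hematocrit final) with compound for 72 h at 37 C, 5% CO2. Parasite DNA detected by SYBR Green after saponin/triton lysis overnight; normalized to 0.29 uM artemisinin and DMSO.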

A short description of experiment [14]: qHTS assay for cell viability of the p53RE-bla HCT-116 cell line (AID 743292). Note: % is set by controls: 0 for no effect and ±100 for the full control effect; nearly all actives have a fitted effect of over 55% in size. Summed up: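 ATP-based luminescent viability (CellTiter-Glo, 30 min RT) after 16 h compound treatment at 37 C of p53RE-bla HCT-116 cells, seeded at 4,000 cells/well and rested 5 h before dosing.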
Experiment [15] is described as follows: qHTS profiling of the MIPE4 collection as inhibitors of Plasmodium falciparum (3D7) proliferation (AID 743344; call rule not given here;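 note: scaled between DMSO vehicle wells and 0.29 µM artemisinin as full inhibition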). The conditions noted are these: P. falciparum 3D7 in erythrocytes, SYBR Green DNA fluorescence, 72 h; at 28.5 µM (top of the series) unless noted. In outline: as §1
Experiment [16] in a line: qHTS profiling of the MIPE4 collection as inhibitors of Plasmodium falciparum (DD2) proliferation (Rep 2) (AID 743346; call rule not given here). The following applies: P. falciparum Dd2 in erythrocytes, SYBR Green DNA, 72 h; at 28.5 µM (top of the series) unless noted. Summed up:
as §1

The nature of experiment [17]: qHTS profiling of the MIPE4 collection as inhibitors of Plasmodium falciparum (HB3) proliferation (AID 743347; call rule not given here;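 note: plate controls were DMSO vehicle wells for no effect and artemisinin wells for full effect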). The following applies: P. falciparum HB3 in erythrocytes, SYBR Green DNA, 72 h; at 28.5 µM (top of the series) unless noted. In outline:
as §1

Values joined by “and” are separate entries in the source; they are usually repeats but may differ in a detail not shown here. Equal values may be shown once. Records with an inconclusive call do not appear. Active and inactive are the calls of the source. Unless noted, calls come from the whole dose curve; as a rule, active = well fitted curve in the direction sought with a large enough effect; inconclusive = small, poorly fitted or top-dose-only effect, or another doubt; inactive = no such curve, though single readings can be large; an effect the other way counts as inactive or inconclusive.

With `CC(C)NCC(O)COc1cccc2[nH]ccc12` (stereo not given), the max response in experiment [1] was 5.47% (inactive) and 6.31% (inactive). Also, the Potency result in experiment [2] and in [3] was “inactive” each time.
Turning to `NC(N)=Nc1nc(CSCC/C(N)=N/S(N)(=O)=O)cs1`, the outcome in experiment [4], in experiment [5] and in experiment [6] was inactive. Besides, the Potency result in experiment [2] and in [3] was “inactive” each time.
As to `CC/C(=C(\c1ccccc1)c1ccc(OCCN(C)C)cc1)c1ccccc1`, the values for the Potency in experiment [7] and in experiment [9] were 66.8 µM (active) and 70.8 µM (active), respectively. Also, the max response in experiment [8] is -20.9% (inactive). Moreover, the outcome in [4], in experiment [5] and in experiment [6] was inactive. The Potency result in experiment [2] and in [3] was “inactive” throughout.
Consider `O=C(NCc1ccccc1)c1csc(Nc2ccncn2)n1`, for which the parasite growth remaining, % of DMSO control (lower = more inhibition) in experiment [10] stood at 79.6%. In addition, the viability (% of control) in [11] amounted to 2.12%. Also, the Potency entry in experiment [3] is “inactive”.
In the case of `OC[C@@H](O)[C@H](O)[C@H](O)[C@@H](O)CO`, the Potency result in [2] and in experiment [3] was “inactive” throughout.
Turning to `O=C(O)CCc1nc(-c2ccccc2)c(-c2ccccc2)o1`, in experiment [2], the Potency entry was “inactive”.
Regarding `CCN1CCC[C@H]1CNC(=O)c1cc(S(N)(=O)=O)ccc1OC`, the result in experiment [4], in experiment [5] and in [6] was inactive. Besides, the Potency entry in experiment [2] and in [3] was “inactive” in each case.
For the compound `CC1=C(/C=C/C(C)=C/C=C/C(C)=C/C(=O)Nc2ccc(O)cc2)C(C)(C)CCC1`, the Potency in experiment [7] is 26.6 µM (active); in [8] it was 44.7 µM (active); in experiment [9] it was 50.1 µM (active). Further, the result in [4], in [5] and in [6] was inactive. Moreover, the max response in experiment [1] was -5.25% (inactive) and -28.8% (inactive). The compound also yielded an activity, percent of control in experiment [12] of 22.9%. For the same compound, the remaining proliferation (% of control), lower = more inhibition in [13] was -0.513%. Also, the Potency result in [2] was “inactive”.
As to `CCN(CC)CCNC(=O)c1ccc(N)cc1`, the result in experiment [4], in [5] and in experiment [6] was inactive. Also, the Potency result in experiment [2] and in experiment [3] was “inactive” in each case.
Turning to `C[N+](C)(C)CCCCCC[N+](C)(C)C`, the outcome in experiment [4], in experiment [5] and in experiment [6] was inactive. Further, the Potency entry in [2] and in experiment [3] was “inactive” throughout.
`COC(=O)[C@@H]1[C@H]2C[C@H]3c4[nH]c5ccccc5c4CCN3C[C@@H]2CC[C@@H]1O`: the result in experiment [4], in experiment [5] and in experiment [6] was inactive. Besides, in experiment [1], the max response is 29.3% (inactive) and 18.6% (inactive). The Potency entry in experiment [2] and in [3] was “inactive” each time.
With `CC(C)(C)c1ccc(C(O)CCCN2CCC(C(O)(c3ccccc3)c3ccccc3)CC2)cc1` (stereo not given), the Potency result in [2] and in experiment [3] was “inactive” throughout.
In the case of `CC(=O)N[C@@H](CS)C(=O)O`, the max response in experiment [8] is 3.38% (inactive); in [1], 4.68% (inactive) and -17% (inactive); in [9], -3.84% (inactive). Besides, the outcome in experiment [4], in experiment [5] and in experiment [6] was inactive. Further, the Potency entry in [14], in experiment [2] and in experiment [3] was “inactive” each time.
In experiment [15], `Cc1c(NC(=O)c2ccc(C(C)(C)C)cc2)cccc1-c1cn(C)c(=O)c(Nc2ccc(C(=O)N3CCOCC3)cc2)n1` returned a parasite growth, % of DMSO control of 5.68%. Also, in [10], the parasite growth remaining, % of DMSO control (lower = more inhibition) came to 6.89%. The compound also showed a parasite growth, % of control (lower = inhibition) in [16] of 10.1%. The same compound yielded a growth, % of control in experiment [17] of 5.53%. The viability (% of control) in experiment [11] was found to be 42.2%. For the same compound, the Potency in experiment [3] is 11.8 µM (active).

The values above are taken from PubChem BioAssay (NCATS).
